# Only some compounds are listed: those with a hit (about 19% of all), similar ones and a draw of the others.
# IL-1B inflam inh: inhibitors of inflammasome signaling (IL-1 beta secretion). THP-1 LPS/ATP IL-1B secretion, AlphaLISA, 16 h; stronger effect = lower value. activity change, % at 57.5 µM. 4.7% of 360,000 active; in the data active = activity change below about -50%; inconclusive = mostly about -30% to -49%
#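 THP-1 cells pretreated 1 hr with compounds (up to 57.5 uM final), then stimulated with LPS (250 ng/mL final) plus ATP (1.25 mM final); secreted IL-1B measured by AlphaLISA after 16 hr, decreased signal indicating inhibition.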
# DT40 TDP1 CPT: DT40-hTDP1 cell growth loss with CPT; chicken DT40 Tdp1-/-;hTDP1 cells + 20 nM CPT, ATP luminescence, 48 h; 12% of 420,000 active; Potency, µM (doses to about 46.2 µM), without a hit: top-dose activity change, negative = growth inhibition, most hits filed as inhibitors; also: potency is read from the fitted curve at half-maximal effect; nearly all actives have a fitted effect of over 55% in size
#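 Chicken DT40 Tdp1-/- cells stably complemented with human TDP1 were seeded at 400 cells/well in medium containing 20 nM camptothecin, exposed to pin-transferred compounds, and grown at 37 °C for at least 48 hr. Viability was read as ATP luminescence.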
# TDP1 cell noCPT: qHTS for Inhibitors of human tyrosyl-DNA phosphodiesterase 1 (TDP1): qHTS in cells in absence of CPT. Potency, µM (highest dose often 46.2 µM), inactives show at the top dose activity change, negative = growth inhibition, hits mostly inhibitors. 15% of 420,000 active. AID 686978, 2013. DT40 Tdp1-/- hTDP1 cells, no CPT, ATP luminescence, 48 h; also: potency is read from the fitted curve at half-maximal effect; nearly all actives have a fitted effect of over 55% in size
#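 Growth kinetics read by CellTiter-Glo luminescence after ≥48 hr at 37 °C. Cells: DT40 Tdp1-/- stably carrying human TDP1, 400 per well, compound exposure in the absence of CPT (DMSO vehicle).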
# HT1080NT lethal: kills 2HG-producing HT-1080-NT fibrosarcoma cells; Potency, µM (top dose mostly 46.1 µM), for inactives: top-dose activity, negative = less viability, actives largely listed as cytotoxic; HT-1080-NT fibrosarcoma viability, CellTiter-Glo ATP luminescence, 48 h; 1.6% of 360,000 active;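 also: NT is the 2HG producing partner of a matched IDH1 knockdown line; potency is read from the fitted curve at half-maximal effect; 0% = DMSO-treated cells and -100% = media-only wells without cells; nearly all actives have a fitted effect of over 55% in size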
#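 Viability by CellTiter-Glo luminescence after 48 h compound exposure at 37C of HT-1080-NT cells (750/well, RPMI, 5% FBS). % activity scaled between DMSO wells and medium-only wells, then curve-fitted and categorized by curve class.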
# HT1080 IDH1KD tx: kills HT-1080 cells with IDH1 knockdown; HT-1080 IDH1 knockdown viability, ATP luminescence, 48 h; Potency, µM (doses to about 46.1 µM), for the others: top-dose activity, negative = toxicity, usual class: cytotoxic; 2% of 360,000 active;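 also: potency is read from the fitted curve at half-maximal effect; 0% = DMSO wells and -100% = cell-free medium wells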
#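 After a 2 h attachment period, IDH1KD HT-1080 cells took pin-transferred compound for 48 h at 37 °C; ATP-based luminescence after 10 min room-temperature reagent incubation reported viability.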
# * = called active by the depositor; u = inconclusive; x = no result given; [ ] = dose if it differs, or a comment. Unless noted, calls follow the shape of the dose curve; as a rule, active = well fitted curve in the direction sought with a large enough effect; inconclusive = small, poorly fitted or top-dose-only effect, or another doubt; inactive = no such curve, though single readings can be large; an effect the other way counts as inactive or inconclusive. Unless noted, % is scaled to controls: 0 for no effect and ±100 for the full control effect.
SMILES,IL-1B inflam inh,DT40 TDP1 CPT,TDP1 cell noCPT,HT1080NT lethal,HT1080 IDH1KD tx
O=C(c1cn(Cc2ccccc2)nc1-c1ccc(Cl)cc1)N1CCN(c2ccccn2)CC1,-10.8,u,u,-12.9%,-1.2%
COc1ccc(C(=O)Nc2ccc3nc4c(c(Nc5ccccc5OC)c3c2)CCCC4)c(OC)c1,x,3.66µM*,3.26µM*,x,x
CCN(C(=O)COC(=O)c1cc(=O)c2ccccc2o1)c1c(N)n(Cc2ccccc2)c(=O)[nH]c1=O,7.8,0.5%,0.8%,7.8%,8.0%
COc1cc2nc(N(C)C)nc(N)c2cc1OC,0.0,u,25.9µM*,-27.4%,u
COc1ccc(/C=C/C(=O)c2cc3c(cc2N)OCO3)cc1,0.0,u,23.1µM*,u,u
Cc1cc(C)cc(N2C(=O)CC(Sc3ccccc3C(=O)O)C2=O)c1 (configuration not stated),5.7,4.11µM*,18.4µM*,-3.6%,-0.8%
Cc1ccc(S(=O)(=O)N(C)C)cc1NC(=O)C(C)NC(C)c1cccs1 (configuration not stated),50.9,u,-24.1%,-0.8%,-4.3%
CCCS(=O)(=O)N1CCN(CC2CC3C=CC2C3)CC1 (configuration not stated),20.6,-8.2%,5.8µM*,2.8%,9.3%
OC(COc1ccc2c(c1)OCO2)CN1CCc2ccccc2C1 (configuration not stated),u,u,-29.9%,-0.5%,-24.9%
Cc1ccc2c(c1)N(C(=O)CCC(=O)NCc1cccs1)CCO2,x,u,-13.9%,x,x
Cc1ccc(NCc2ccccc2O)cc1,-17.0,u,-27.2%,-3.7%,u
CC1CCN(CC(=O)Nc2ccc(Cl)cc2[N+](=O)[O-])CC1,-6.2,u,u,22.1%,19.4%
O=C(NC1CC2CCCC(C1)N2Cc1ccccc1)c1cccc(Cl)c1 (configuration not stated),-1.4,-17.0%,-26.6%,-0.4%,0.1%
O=C(CSc1ccc(Cl)cc1)Nc1ccccc1N1CCN(C(=O)c2ccccc2)CC1,-3.8,16.4µM*,18.4µM*,u,-22.3%
Cc1ccc(C)c(Cn2c(C(C)NC(=O)c3ccc(F)cc3)nc3ccccc32)c1 (configuration not stated),x,-2.7%,u,x,x
Cc1nc2ccccn2c1C(=O)N/N=C/c1cc(C)n(-c2ccc(Br)cc2)c1C,-22.1,18.4µM*,20.6µM*,-15.3%,-21.7%
COc1ccccc1-c1cnc(C(O)c2cc(C)ccc2C)[nH]1 (configuration not stated),21.1,25.9µM*,u,-0.8%,-2.1%
COc1ccccc1-n1cc(-c2ccc(C)cc2)[nH]c1=S,13.4,3.66µM*,4.11µM*,10.3µM*,u
COc1cc(NC(=O)c2cc3ccccn3n2)cc(OC)c1OC,x,-13.9%,-12.0%,x,x
O=C(NCCOc1ccc(Cl)cc1)c1ccco1,-9.0,3.1%,-17.3%,-1.0%,7.0%
COc1ccc(-c2noc(N3CCC(C(=O)Nc4ccccc4F)CC3)n2)cc1,20.8,-16.3%,-3.9%,2.5%,13.9%
CCn1cc(/C=N\NC(=O)c2ccccc2Cl)cn1,13.8,0.2%,-19.0%,15.6%,27.6%
CN(C)CCCNc1ccc(S(N)(=O)=O)cc1[N+](=O)[O-],14.9,-12.0%,-4.8%,21.2%,17.5%
CC(=O)N1c2ccc(S(=O)(=O)NCC3CCC(C(=O)NCc4ccccc4)CC3)cc2CC1C (configuration not stated),-3.1,u,-12.3%,-0.7%,-10.7%
CCc1ccc2c(c1)C(c1ccc([N+](=O)[O-])cc1)=NNC(c1ccc(Br)cc1)=N2,1.6,13µM*,u,19.8%,15.0%
SMILES,IL-1B inflam inh,DT40 TDP1 CPT,TDP1 cell noCPT,HT1080NT lethal,HT1080 IDH1KD tx
Cc1ccc(C)c(SCC(=O)NC2CCS(=O)(=O)C2)c1 (configuration not stated),8.8,3.5%,27.8%,8.7%,1.1%
CSc1cccc(NC(=S)N2CCCN(Cc3ccc(F)cc3)C2)c1,-52.5*,u,u,-14.1%,u
CCOc1ccccc1NC(=O)CSc1ncc2c(n1)-c1ccccc1N(CC)S2(=O)=O,x,23.1µM*,16.4µM*,x,x
O=C(Nc1ncc(S(=O)(=O)c2ccc([N+](=O)[O-])cc2)s1)c1cccnc1,u,5.8µM*,18.4µM*,u,23.1µM*
Cc1cc(NC(=O)CSc2ccccc2)no1,-7.9,-16.7%,-10.6%,-5.7%,-1.8%
C#CCN(C[C@@H]1[C@@H](OC(=O)NCC2CCCCC2)[C@@H](OC(=O)NCC2CCCCC2)Cn2c(=O)ccc(=O)n21)S(=O)(=O)c1ccc(C)cc1,-106.4*,2.91µM*,3.26µM*,5.17µM*,2.59µM*
CCOc1ccc(N2CC(C(=O)NCC(=O)Nc3ccc(F)c(F)c3F)CC2=O)cc1 (configuration not stated),-18.0,-12.8%,20.6%,-14.1%,1.0%
Cc1nc(Nc2ccccc2)[nH]c(=O)c1CCC(C)C,23.0,7.31µM*,u,9.0%,8.4%
COc1ccc(N2CCN(CC(=O)Nc3c(C)cccc3C)CC2)cc1,7.2,u,u,0.8%,4.1%
O=C(NC1CCCCC1)N1CCN(c2ccc([N+](=O)[O-])cc2)CC1,u,13µM*,u,-4.0%,-1.6%
COC(=O)c1cc(NC(=S)NCc2ccc(Cl)cc2)cc(C(=O)OC)c1,-4.6,16.4µM*,u,u,u
COc1ccc(-c2nc3cnc(N4CCNCC4)nc3n(Cc3cccc(OC)c3)c2=O)cc1,x,6.51µM*,4.61µM*,x,x
CCOC(=O)C1=C(C)OC(N)=C(C#N)C1c1c(C)nn(-c2ccccc2)c1Cl (configuration not stated),-9.6,-29.8%,u,-0.7%,-3.3%
COc1cccc(CNC(=O)C2(C)CCCCN2C)c1 (configuration not stated),0.0,1.9%,-2.0%,22.2%,14.0%
O=C(Nc1ccc2c(c1)nc1n2CCN(Cc2ccccc2)C1)c1cccs1,-94.1*,u,18.4µM*,0.4%,1.1%
COc1ccc(S(=O)(=O)N2CCN(Cc3ccco3)CC2)cc1,-14.0,-16.5%,-23.0%,20.7%,15.9%
COc1ccccc1NC(=O)c1ccc2c(Cl)c3c(nc2c1)CCCC3,x,0.3%,-2.0%,x,x

# Compound activity as filed in PubChem.
